The values that follow come from PubChem BioAssay.

Assay [1] deals with Lefty1. Put plainly: Lefty1 protein binding to printed compounds – biochemical, small-molecule microarray, 635/667 nm fluorescence, primary screen (AID 1139). The following applies: fluorescence 635/667, higher = more signal.
Assay [2] deals with wheat germ agglutinin (Triticum aestivum), Alexa647-labelled. Put plainly: Alexa647-WGA lectin binding to printed small molecules – biochemical, small-molecule microarray, 635/667 nm fluorescence, artefact control for SMM control-protein annotation, profiling panel (AID 1140).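 Also: score merges 667 nm feature emission with signal to noise over triplicate slides.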 The note with it: WGA-A647 binding, 635 nm fluorescence, higher = more signal.
Assay [3] addresses Luciferin 4-monooxygenase (Photinus pyralis) (UniProt P08659). Put plainly: inhibition of purified Photinus pyralis luciferase – biochemical, luminescence, purified enzyme, 2006 set, primary screen (AID 1141).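 Also: cell-free assay with purified firefly luciferase at 100 ng per well in PBS; test concentration not given here.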 The following applies: purified firefly luciferase, SteadyGlo luminescence, 30 min; higher = more signal, called active from +8 up or from −8 down.
In assay [4] the test system is Wnt5a (protein binding on small-molecule microarray). Put plainly: small molecules binding Wnt5a protein – biophysical, small-molecule microarray, 635/667 nm fluorescence, primary screen (AID 1142).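 Also: fluorescence read at 667 nm with signal to noise per printed feature.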 The note with it: 635 nm fluorescence, higher = more signal.
Assay [5] in a line: ATP-based viability of Huh7 replicon cells – cell-based, CellTiter-Glo luminescence, basal, 48 h, cytotoxicity control for HCV replication inhibitor project, primary screen (AID 1143).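 Also: Huh7 hepatoma cells carrying a hepatitis C replication reporter with no stimulus; test concentration not given here.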 The note with it: higher = more signal, called active from +8 up or from −8 down. For orientation: Replicon systems follow genome replication, usually without infectious particles.
The nature of assay [6]: basal CRE-LacZ reporter activity in PC12 – cell-based, unstimulated, primary screen (AID 1145). The note with it: no forskolin, luminescence, 4.5 h, higher = more signal, called active from +8 up or from −8 down.
Assay [7] can be described thus: forskolin-driven CRE-LacZ activity in PC12 – cell-based, CRE-LacZ reporter, forskolin-stimulated, primary screen (AID 1146).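 Also: PC12 cells with 6xCRE LacZ reporter stimulated by forskolin 10 µM; beta-galactosidase reporter signal reflecting CREB driven transcription.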 The following applies: luminescence, 4.5 h, higher = more signal, called active from +8 up or from −8 down.
The target in assay [8] is Streptavidin (Streptomyces avidinii) (UniProt P22629). As to the kind of experiment: compounds binding control protein streptavidin – biophysical, small-molecule microarray, 635/667 nm fluorescence, artefact control for SMM compound annotation, primary screen (AID 1147).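 Also: signal reflects streptavidin binding to arrayed compounds as a control protein.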 The following applies: higher = more signal.
The nature of assay [9]: probe aInhba binding on compound microarray – biochemical, small-molecule microarray, 635/667 nm fluorescence, primary screen (AID 1148).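 Also: score merges 667nm spot fluorescence with signal-to-noise for antibody binding to printed compounds.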 The following applies: higher = more signal.
For assay [10], the target named is Torsin-1A (Homo sapiens) (UniProt O14656). As to the kind of experiment: TOR1A wild-type binding on microarray – cell lysate, small-molecule microarray, lysate, 635/667 nm, primary screen (AID 1149). The note with it: COS7 hTOR1A-WT lysate, 635 nm fluorescence, higher = more signal.
Assay [11] has the same target. As to the kind of experiment: torsin A mutant lysate binding on microarrays – cell lysate, small-molecule microarray, COS7 lysate, 635/667 nm fluorescence, primary screen (AID 1150).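 Also: score pools 667 nm emission and signal to noise measuring lysate protein binding.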 The note with it: COS7 hTOR1A mutant lysate, 635 nm fluorescence, higher = more signal.
Assay [12] has as its system Sonic hedgehog protein (Shh). Put plainly: Sonic hedgehog microarray binding compounds – biochemical, small-molecule microarray, 635/667 nm fluorescence, primary screen (AID 1151).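 Also: Shh protein binding to compounds spotted on small-molecule microarray slides; score combines spot fluorescence intensity with signal-to-noise across triplicate slides.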 The following applies: 635 nm fluorescence, higher = more signal.
Assay [13] is described as follows: optical density shifts of acrAB sulA E. coli – strain DRC41, OD650, 48 h, E. coli filamentation inducer project, primary screen (AID 1152).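 Also: E. coli MC1000 strain DRC41 lacking acrAB efflux pump and sulA.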 The following applies: higher = more signal, called active from +8 up or from −8 down.
A short description of assay [14]: probe aLefty1 binding on compound microarray – biochemical, small-molecule microarray, 635/667 nm fluorescence, primary screen (AID 1153).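 Also: score merges spot fluorescence with signal-to-noise ratio from the scanned slide images.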 The following applies: higher = more signal.
A short description of assay [15]: plasmodial surface anion channel blockers, osmotic lysis – cell-based, P. falciparum Indochina, OD700, 1 h, primary screen (AID 1154). The following applies: P. falciparum Indochina infected RBC osmotic lysis, higher = more signal, called active from +8 up or from −8 down.
The nature of assay [16]: plasmodial surface anion channel blockers, osmotic lysis – cell-based, P. falciparum Indochina, OD700, 2 h, primary screen (AID 1155).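 Also: lysis reports solute entry through the parasite surface anion channel PSAC.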 The note with it: P. falciparum Indochina infected erythrocytes, higher = more signal, called active from +8 up or from −8 down.
The nature of assay [17]: changes in parasitized red cell lysis, either direction – P. falciparum Indochina, OD700, 3 h, PSAC antagonist project, primary screen (AID 1156). The note with it: P. falciparum-infected erythrocytes, osmotic lysis, higher = more signal, called active from +8 up or from −8 down.
The nature of assay [18]: plasmodial surface anion channel blockers, osmotic lysis – cell-based, P. falciparum Indochina, OD700, 18 h, primary screen (AID 1157). The following applies: P. falciparum Indochina infected erythrocytes, osmotic lysis OD700, 18 h; higher = more signal, called active from +8 up or from −8 down.
Assay [19] is described as follows: S6 kinase pathway phospho-S6 level changes – cell-based, A549, cytoblot, luminescence, serum-stimulated, primary screen (AID 1158).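 Also: serum-stimulated A549 lung adenocarcinoma cells; signal is phosphorylated S6 detected by cytoblot immunostaining with HRP secondary.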 The following applies: 5 h, higher = more signal.
Assay [20] deals with NADPH oxidase 2 (Homo sapiens) (UniProt P04839). As to the kind of experiment: compounds shifting NOX2 Amplex Red fluorescence – cell-based, HEK293-NOX2, PMA-stimulated, NOX inhibitor project, primary screen (AID 1159). Also: test concentration not given here. The note with it: 45 min, higher = more signal, called active from +8 up or from −8 down.

Activity calls are given as the source filed them.

Sequence of Streptavidin (Streptomyces avidinii) (P22629 whole entry, looked up): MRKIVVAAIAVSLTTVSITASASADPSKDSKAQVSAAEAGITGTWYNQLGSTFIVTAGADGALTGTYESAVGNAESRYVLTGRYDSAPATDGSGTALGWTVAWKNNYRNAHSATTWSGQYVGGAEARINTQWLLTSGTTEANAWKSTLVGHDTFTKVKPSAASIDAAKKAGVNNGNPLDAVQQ
Sequence of Luciferin 4-monooxygenase (Photinus pyralis) (P08659 whole entry, looked up): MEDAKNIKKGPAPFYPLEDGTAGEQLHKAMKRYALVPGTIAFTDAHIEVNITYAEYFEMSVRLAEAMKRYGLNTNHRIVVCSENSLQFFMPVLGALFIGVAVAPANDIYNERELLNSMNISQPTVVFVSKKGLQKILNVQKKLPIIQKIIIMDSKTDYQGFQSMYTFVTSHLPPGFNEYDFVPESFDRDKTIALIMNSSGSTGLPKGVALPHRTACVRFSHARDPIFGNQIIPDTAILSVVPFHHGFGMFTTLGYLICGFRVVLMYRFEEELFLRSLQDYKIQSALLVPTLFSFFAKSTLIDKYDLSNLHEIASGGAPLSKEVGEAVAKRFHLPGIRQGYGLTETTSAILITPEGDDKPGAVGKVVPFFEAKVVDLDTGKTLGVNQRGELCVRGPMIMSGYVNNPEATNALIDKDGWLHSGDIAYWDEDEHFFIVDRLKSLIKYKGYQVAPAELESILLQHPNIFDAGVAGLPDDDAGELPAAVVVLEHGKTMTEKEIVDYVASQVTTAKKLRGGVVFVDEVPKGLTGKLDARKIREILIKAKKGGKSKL
Sequence of Torsin-1A (Homo sapiens) (O14656 whole entry, looked up): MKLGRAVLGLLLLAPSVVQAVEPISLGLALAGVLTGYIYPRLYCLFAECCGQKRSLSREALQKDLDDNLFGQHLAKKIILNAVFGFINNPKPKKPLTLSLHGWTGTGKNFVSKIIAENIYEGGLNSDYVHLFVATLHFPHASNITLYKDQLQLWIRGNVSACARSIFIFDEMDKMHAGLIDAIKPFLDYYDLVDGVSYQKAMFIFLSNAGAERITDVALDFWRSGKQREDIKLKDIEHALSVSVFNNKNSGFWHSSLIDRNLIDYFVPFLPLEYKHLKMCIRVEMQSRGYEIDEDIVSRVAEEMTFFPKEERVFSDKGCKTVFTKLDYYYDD
Sequence of NADPH oxidase 2 (Homo sapiens) (P04839 whole entry, looked up): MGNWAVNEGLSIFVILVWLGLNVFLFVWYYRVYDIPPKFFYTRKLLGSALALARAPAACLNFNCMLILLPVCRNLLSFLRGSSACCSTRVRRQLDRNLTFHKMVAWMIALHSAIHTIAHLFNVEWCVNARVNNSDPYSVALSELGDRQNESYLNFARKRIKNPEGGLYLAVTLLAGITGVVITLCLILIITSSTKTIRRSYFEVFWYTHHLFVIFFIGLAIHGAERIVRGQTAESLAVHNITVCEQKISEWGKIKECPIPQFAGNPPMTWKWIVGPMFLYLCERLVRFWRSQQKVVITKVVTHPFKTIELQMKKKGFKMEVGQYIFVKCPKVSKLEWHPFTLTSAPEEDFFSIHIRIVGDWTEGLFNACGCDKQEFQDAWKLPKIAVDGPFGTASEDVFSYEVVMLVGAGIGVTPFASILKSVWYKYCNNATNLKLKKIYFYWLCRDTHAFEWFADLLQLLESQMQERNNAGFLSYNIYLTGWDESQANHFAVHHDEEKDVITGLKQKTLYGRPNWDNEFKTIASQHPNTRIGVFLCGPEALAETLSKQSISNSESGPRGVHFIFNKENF

On to `CC(C)C[C@@H]1NC(=O)[C@@]23C(=O)N[C@@H](Cc4ccccc4)C2[C@H](C)[C@@]2(C)O[C@H]2C3/C=C/C/C=C\CNC(=O)[C@H](Cc2ccccc2)NC1=O` (stereo not given in full), for which the composite z-score in assay [1] is 0.321; in assay [2], 0.994; in [4] it was -0.108; in assay [8], -0.198; in [9] it was -0.082; in [10] it was 0.305. The composite z-score in assay [11] was 0.384; in assay [12] it was 0.46; in assay [14], -0.147. Further, the z-score in assay [3] was -0.755 (inactive); in [5] it was -4.13 (inactive); in assay [6], 4.56 (inactive); in [7], -2.06 (inactive); in [13], 1.76 (inactive); in assay [15], 1.53 (inactive). Moreover, the z-score in assay [16] is -0.0735 (inactive); in assay [17], 0.966 (inactive); in assay [18] it was 0.256 (inactive); in assay [19] it was 0.497; in [20], -0.188 (inactive).
In the case of `C=C(COC)/C(=C/C[C@H](OC(C)=O)c1cccc(OCCO)c1)c1cc(C(=O)OC)ccc1OC`, the composite z-score in assay [1] is 1.72; in assay [2] it was -1.08; in assay [4], 0.44; in [8], -0.356; in assay [9] it was -0.018; in assay [10], 1.34. Moreover, the composite z-score in assay [11] was 1.22; in assay [12] it was 1.72; in assay [14], -0.101. Also, the z-score in assay [3] is -0.727 (inactive); in assay [5] it was -8.11 (active); in assay [6], 11.5 (active); in [7], -0.4 (inactive); in assay [13] it was 1.59 (inactive); in [15], 10.1 (active). In addition, the z-score in [16] was 1.78 (inactive); in [17], -2.63 (inactive); in assay [18], -0.0354 (inactive); in [19] it was 1.44; in assay [20] it was -1.94 (inactive).
`C=C1C=C(Br)C2(OCCCO2)[C@H]2OC12` (stereo not given in full): the composite z-score in assay [1] was 0.743; in assay [2] it was -0.903; in [4], -0.093; in assay [8], 0.61; in [9], -0.128; in assay [10] it was 0.639. In addition, the composite z-score in [11] was 0.495; in assay [12], 0.411; in assay [14], -0.147. For the same molecule, the z-score was -0.914 (inactive) in assay [3]; 0.15 (inactive) in assay [5]; 0.199 (inactive) in assay [6]; 0.676 (inactive) in assay [7]; 0.659 (inactive) in assay [13]; -0.14 (inactive) in assay [15]. Moreover, the z-score in [16] is 0.146 (inactive); in assay [17] it was -0.334 (inactive); in assay [18], -0.12 (inactive); in [19] it was -0.281; in assay [20], 0.868 (inactive).
In the case of `CN(C)CCCC[C@@H]1NC(=O)[C@@H]2C[C@H](C(=O)NCCCCCNC(=O)CS)[C@H](c3cccc(OCCO)c3)N2C1=O`, the composite z-score turned out to be 1.45 in assay [1]; 0.626 in assay [2]; 0.21 in assay [4]; 0.07 in assay [8]; 0.0869 in assay [9]; 0.672 in assay [10]. Besides, the composite z-score in assay [11] amounted to 0.408; in [12], 2.01; in assay [14], 0.2. In addition, the z-score is -0.673 (inactive) in assay [3]; -5.23 (inactive) in assay [5]; -0.39 (inactive) in assay [6]; -1.49 (inactive) in assay [7]; 1.97 (inactive) in assay [13]; 2.86 (inactive) in assay [15]. Further, the z-score in [16] was 0.159 (inactive); in assay [17] it was -2.96 (inactive); in assay [18], -0.778 (inactive); in assay [19], 2.45; in assay [20], -0.143 (inactive).
With `COc1ccc([Si](C)(C)[C@@H]2[C@@H](CC(=O)N3CCC[C@H]3CO)O[C@]3(C(=O)N(Cc4ccc(I)cc4)c4ccccc43)[C@H]2C)cc1`, the composite z-score is 1.12 in assay [1]; 1.07 in assay [2]; 0.229 in [4]; 0.983 in assay [8]; -0.109 in assay [9]; 0.626 in assay [10]. Further, the composite z-score in assay [11] stood at 0.199; in assay [12], 0.646; in assay [14], 0.0677. The z-score in assay [3] was -0.765 (inactive); in assay [5], -4.55 (inactive); in assay [6], 0.105 (inactive); in assay [7], -1.86 (inactive); in assay [13], 1.97 (inactive); in [15], 5.17 (inactive). The z-score in assay [16] is 0.0509 (inactive); in [17] it was -0.7 (inactive); in assay [18], -1.17 (inactive); in [19], 2.62; in assay [20], 2.26 (inactive).
As to `O=C1O[C@H](c2ccccc2)[C@H](c2ccccc2)N2[C@H]1[C@@H](C(=O)NC[C@H](O)c1ccccc1)[C@]1(C(=O)Nc3ccc(C#CC4(O)CCCCCC4)cc31)[C@H]2c1ccc(O)cc1`, the composite z-score worked out at 0.873 in assay [1]; 0.588 in [2]; 0.195 in assay [4]; 0.26 in assay [8]; 0.0377 in assay [9]; 0.704 in [10]. In addition, the composite z-score stood at 1.02 in assay [11], 1.27 in assay [12] and 0.0495 in assay [14]. Also, the z-score in [3] was -1.56 (inactive); in assay [5], -2.13 (inactive); in [6] it was -0.0607 (inactive); in assay [7], -0.58 (inactive); in assay [13], 1.46 (inactive); in [15] it was 0.519 (inactive). The z-score was 0.447 (inactive) in assay [16]; 0.001 (inactive) in assay [17]; -0.181 (inactive) in [18]; 0.381 in assay [19]; 1.68 (inactive) in [20].
For `O=C(NO)[C@]1(Cc2ccccc2)N=C(c2ccc(OCCCO)cc2)O[C@@H]1c1ccccc1`, the composite z-score is -0.458 in assay [1]; 0.162 in [2]; -0.229 in [4]; -0.585 in [8]; -0.0782 in [9]; -0.427 in assay [10]. In addition, the composite z-score in [11] is 0.411; in assay [12], -0.351; in [14], 0.0278. The z-score in assay [3] was -2.34 (inactive); in [5], -1.7 (inactive); in [6], 3.01 (inactive); in [7], -1.91 (inactive); in assay [13], 3.88 (inactive); in [15], 15 (active). Also, the z-score in assay [16] is 0.971 (inactive); in assay [17], -0.479 (inactive); in assay [18], -0.21 (inactive); in assay [19], 2.81; in [20], 0.709 (inactive).
In the case of `CCOC(=O)C[C@H]1[C@H](OC(=O)c2ccc(-c3ccccc3)cc2)[C@@H](NC(=O)C2CCCCC2)c2cc(OCCCO)ccc2N1C(=O)c1ccc2ccccc2n1`, the composite z-score in [1] is 0.0309; in assay [2], 0.388; in [4], 0.0447; in assay [8] it was 0.391; in assay [9], 0.0582; in assay [10] it was 0.688. For the same molecule, the composite z-score in assay [11] worked out at 0.525; in [12], 0.21; in assay [14], 0.0278. In addition, the z-score is -0.784 (inactive) in assay [3]; -0.0226 (inactive) in assay [5]; 3.51 (inactive) in assay [6]; -0.876 (inactive) in [7]; 2.69 (inactive) in assay [13]; 1.45 (inactive) in assay [15]. Moreover, the z-score in assay [16] is -0.755 (inactive); in [17], -0.0072 (inactive); in assay [18], -1.16 (inactive); in [19], 1.5; in assay [20] it was 1.13 (inactive).
